From the supplement of paper PMC11634586
Counter-ions that a name gives are not always drawn. A number with no mark means an inactive call.

These compounds were tested on NCI-H1688 (assay: inhibition of cell viability relative to untreated control (fraction); higher = stronger growth inhibition, active = 0.5 or more). Conditions: 30 µM; 24 h.
Protocol: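 Natural product library (TargetMol, 640 compounds) screened on NCI-H1688 SCLC cells at 30 µM for 24 h; viability by CCK-8 absorbance at 450 nm, normalised to untreated control and expressed as inhibition rate (fraction). Compounds with >50% reduction in viability were selected as hits.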

Q: How did the “inhibition of cell viability” value turn out when `O=C(O)CCCC[C@@H]1CCSS1` [Thioctic acid] was run?
A: The value was -0.0532.

Q: With `COc1ccc2c(C)cc(=O)oc2c1` [7-Methoxy-4-methylcoumarin] as the compound, how does the “inhibition of cell viability” value read?
A: Its value is -0.298.

Q: How did the “inhibition of cell viability” value turn out when `O=C(/C=C/c1ccc(O)c(O)c1)O[C@@H]1C[C@](O)(C(=O)O)C[C@@H](O)[C@H]1O` [Chlorogenic Acid] was run?
A: The value was 0.162.

Q: For `Oc1ccc(/C=C/c2cc(O)cc(O)c2)cc1` [Resveratrol], which “inhibition of cell viability” value is on record?
A: The value was 0.49.

Q: `O=c1cc(-c2ccccc2)oc2cc(O)c(O)c(O)c12` [Baicalein] was tested. Which “inhibition of cell viability” value did it give?
A: Its value is 0.728 (active).

Q: How did the “inhibition of cell viability” value turn out when `O=c1cc(-c2ccccc2)oc2c(O)c(O)ccc12` [7,8-Dihydroxyflavone] was run?
A: The value was 0.694 (active).

Q: With `C[C@H](CCC(=O)NCC(=O)O)[C@H]1CC[C@H]2[C@@H]3[C@H](O)C[C@@H]4C[C@H](O)CC[C@]4(C)[C@H]3C[C@H](O)[C@]12C` [Glycocholic acid] as the compound, how does the “inhibition of cell viability” value read?
A: Its value is -0.11.

Q: `Nc1ncnc2c1ncn2[C@@H]1O[C@H](COP(=O)(O)OP(=O)(O)OP(=O)(O)O)[C@@H](O)[C@H]1O` [Adenosine disodium triphosphate] was tested. Which “inhibition of cell viability” value did it give?
A: Its value is 0.0565.

Q: How did the “inhibition of cell viability” value turn out when `NC(=O)CC[C@H](N)C(=O)O` [L-Glutamine] was run?
A: The value was -0.0181.

Q: How did the “inhibition of cell viability” value turn out when `CNC1CCCN(c2c(F)cc3c(=O)c(C(=O)O)cn(C4CC4)c3c2OC)C1` (stereo not given) [Balofloxacin] was run?
A: Its value is 0.118.

Q: With `O=c1cc(-c2ccccc2)oc2ccccc12` [Flavone] as the compound, how does the “inhibition of cell viability” value read?
A: The value was 0.149.

Q: With `CC(C)(S)[C@@H](N)C(=O)O` [Artamine] as the compound, how does the “inhibition of cell viability” value read?
A: Its value is 0.0772.

Q: How did the “inhibition of cell viability” value turn out when `COc1cc2c(c(OC)c1OC)-c1c(cc3c(c1OC)OCO3)CC(C)C(C)C2` (stereo not given) [Schizandrin B] was run?
A: Its value is -0.0395.

Q: For `Cn1c(=O)c2c(ncn2CC(=O)O)n(C)c1=O` [Theophylline-7-acetic acid], which “inhibition of cell viability” value is on record?
A: The value was -0.159.

Q: How did the “inhibition of cell viability” value turn out when `C[C@@H]1CCCCCCCCCCCCC(=O)C1` [Muscone] was run?
A: The value was -0.148.

Q: For `C=C[C@@]1(C)CC(=O)[C@]2(O)[C@@]3(C)[C@@H](O)CCC(C)(C)[C@@H]3[C@H](O)[C@H](OC(C)=O)[C@@]2(C)O1` [Forskolin], which “inhibition of cell viability” value is on record?
A: Its value is 0.166.

Q: With `O=C1/C(=C2\Nc3ccccc3C2=O)Nc2ccccc21` [Indigo] as the compound, how does the “inhibition of cell viability” value read?
A: Its value is -0.275.

Q: For `C[C@@H]1CC[C@@]2(OC1)O[C@H]1C[C@H]3[C@@H]4CC=C5C[C@@H](O)CC[C@]5(C)[C@H]4CC[C@]3(C)[C@H]1[C@@H]2C` [Diosgenin], which “inhibition of cell viability” value is on record?
A: Its value is -0.279.

Q: `CN[C@@H]1[C@H](O[C@H]2[C@H](O[C@H]3[C@H](O)[C@@H](O)[C@H](N=C(N)N)[C@@H](O)[C@@H]3N=C(N)N)O[C@@H](C)[C@]2(O)C=O)O[C@@H](CO)[C@H](O)[C@H]1O` [Streptomycin sulfate] was tested. Which “inhibition of cell viability” value did it give?
A: The value was -0.138.

Q: Which “inhibition of cell viability” value does the source give for `C/C=C/c1ccc(OC)cc1` [Trans-Anethole] here?
A: The value was -0.146.

Q: With `CC1(C)CC[C@]2(C(=O)O)[C@H](O)C[C@]3(C)C(=CC[C@@H]4[C@@]5(C)CC[C@H](O)[C@@](C)(C=O)[C@@H]5CC[C@]43C)[C@@H]2C1` [Quillaic Acid] as the compound, how does the “inhibition of cell viability” value read?
A: Its value is 0.0942.

Q: Which “inhibition of cell viability” value does the source give for `C[C@H]1O[C@@H](O[C@H]2[C@@H](O)C[C@H](O[C@H]3[C@@H](O)C[C@H](O[C@H]4CC[C@@]5(C)[C@H](CC[C@@H]6[C@@H]5C[C@@H](O)[C@]5(C)[C@@H](C7=CC(=O)OC7)CC[C@]65O)C4)O[C@@H]3C)O[C@@H]2C)C[C@H](O)[C@@H]1O` [Digoxin] here?
A: The value was 0.995 (active).

Q: How did the “inhibition of cell viability” value turn out when `C=C1CC[C@@H]2[C@](C)(CO)[C@H](O)CC[C@@]2(C)[C@H]1C/C=C1\C=COC1=O` [Dehydroandrographolide] was run?
A: The value was 0.14.

Q: For `NC(=O)NCCC[C@H](N)C(=O)O` [Citrulline], which “inhibition of cell viability” value is on record?
A: Its value is -0.126.

Q: How did the “inhibition of cell viability” value turn out when `COc1cc(CCC(=O)O)ccc1O` [Hydroferulic acid] was run?
A: Its value is 0.0171.

Q: Which “inhibition of cell viability” value does the source give for `C[C@]12C[C@H](O)[C@H]3[C@@H](CCC4=CC(=O)CC[C@@]43C)[C@@H]1CC[C@@H]2C(=O)CO` [Corticosterone] here?
A: Its value is 0.0335.

Q: How did the “inhibition of cell viability” value turn out when `O=c1ccc2ccc(O)cc2o1` [7-Hydroxycoumarin] was run?
A: The value was -0.0276.

Q: With `CC(=O)OC(C)C(C)C(=O)OCC12C3CC(C)(C)[C@H](O[C@@H]1C[C@]1(C)C3=CCC3C4(C)CCC(O[C@@H]5O[C@H](C(=O)O)[C@@H](O[C@H]6O[C@H](CO)[C@@H](O)[C@H](O)[C@H]6O)[C@H](O)[C@H]5O[C@@H]5OC[C@@H](O)[C@H](O)[C@H]5O)[C@](C)(CO)C4CCC31C)C2O` (stereo not given in full) [Sodium Aescinate] as the compound, how does the “inhibition of cell viability” value read?
A: Its value is 0.524 (active).

Q: Which “inhibition of cell viability” value does the source give for `C[C@@H]1O[C@@H](O[C@H]2C(=O)c3c(O)cc(O)cc3O[C@@H]2c2ccc(O)c(O)c2)[C@H](O)[C@H](O)[C@H]1O` [Astilbin] here?
A: Its value is -0.0142.

Q: How did the “inhibition of cell viability” value turn out when `COc1ccc2cc1Oc1ccc(cc1)C[C@H]1c3cc(c(OC)cc3CCN1C)Oc1c(OC)c(OC)cc3c1[C@H](C2)N(C)CC3` [Tetrandrine] was run?
A: The value was 1.01 (active).

Q: For `COC(=O)C1=CO[C@@H](O)[C@@H]2C(CO)=CC[C@H]12` [Genipin], which “inhibition of cell viability” value is on record?
A: Its value is 0.135.

Q: Which “inhibition of cell viability” value does the source give for `CC(=O)[C@H]1CC[C@H]2[C@@H]3CCC4=CC(=O)CC[C@]4(C)[C@H]3CC[C@]12C` [Progesterone] here?
A: Its value is -0.156.

Q: `CN[C@@H]1[C@H](O)[C@H](NC)[C@H]2O[C@@]3(O)C(=O)C[C@@H](C)O[C@H]3O[C@@H]2[C@H]1O` [Spectinomycin dihydrochloride] was tested. Which “inhibition of cell viability” value did it give?
A: The value was 0.186.

Q: For `O=C1C[C@@H](c2ccccc2)Oc2cc(O)cc(O)c21` [Pinocembrin], which “inhibition of cell viability” value is on record?
A: Its value is -0.374.

Q: How did the “inhibition of cell viability” value turn out when `C[C@@H]1O[C@@H](O[C@@H]2[C@@H](O)[C@H](OCCc3ccc(O)c(O)c3)O[C@H](CO)[C@H]2OC(=O)/C=C/c2ccc(O)c(O)c2)[C@H](O)[C@H](O)[C@H]1O` [Verbascoside] was run?
A: The value was 0.0855.

Q: For `CC1CCC2(O)C(C)(C)C3CCC2(C)C1C3` (stereo not given) [Patchouli alcohol], which “inhibition of cell viability” value is on record?
A: The value was 0.0152.

Q: `COc1c2ccoc2cc2oc(=O)ccc12` [Bergapten] was tested. Which “inhibition of cell viability” value did it give?
A: The value was 0.298.

Q: Which “inhibition of cell viability” value does the source give for `CC(C)=CCC[C@](C)(O)[C@H]1CC[C@]2(C)[C@@H]1[C@H](O)C[C@@H]1[C@@]3(C)CC[C@H](O)C(C)(C)[C@@H]3CC[C@]12C` [(20S)-Protopanaxadiol] here?
A: The value was -0.0275.

Q: Which “inhibition of cell viability” value does the source give for `CC(C)=CCC[C@](C)(O[C@@H]1O[C@H](CO[C@@H]2O[C@@H](CO)[C@H](O)[C@H]2O)[C@@H](O)[C@H](O)[C@H]1O)[C@H]1CC[C@]2(C)[C@@H]1[C@H](O)C[C@@H]1[C@@]3(C)CC[C@H](O[C@@H]4O[C@H](CO)[C@@H](O)[C@H](O)[C@H]4O[C@@H]4O[C@H](CO)[C@@H](O)[C@H](O)[C@H]4O)C(C)(C)[C@@H]3CC[C@]12C` [Ginsenoside Rc] here?
A: The value was -0.0382.

Q: For `Cc1cc2nc3c(=O)[nH]c(=O)nc-3n(C[C@H](O)[C@H](O)[C@H](O)CO)c2cc1C` [Riboflavin], which “inhibition of cell viability” value is on record?
A: Its value is 0.284.
